Measurements taken from PubChem BioAssay (NCATS).
Results filed as inconclusive are left out. Unless noted, calls come from the whole dose curve; as a rule, active = well fitted curve in either direction with a large enough effect (not every such curve was filed as active); inconclusive = small, poorly fitted or top-dose-only effect, or another doubt; inactive = flat fitted curve, though single readings scatter.

Experiments:
[1] = AP1 Signaling Pathway (AID 357); settings: ME-180 AP-1-bla reporter, EGF-induced, beta-lactamase ratio, 5 h; at 17.2 µM (top of the series) unless noted; note: % is set by controls: 0 for no effect and ±100 for the full control effect
In short: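 ME-180 cells with beta-lactamase reporter under AP-1 response element, stimulated with EC50 EGF; compounds tested in titration series, 5 h at 37 °C. CCF4 substrate added 2.5 h at room temperature; 460/530 nm emission ratio gave %activity and AC50.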

[2] = NFAT Signaling Pathway (AID 444); settings: Jurkat NFAT-bla M1, carbachol, beta-lactamase ratio, 5 h; at 17.2 µM (top of the series) unless noted;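 note: carbachol stimulus at about its EC50 of 1 µM final; % is set by controls: 0 for no effect and ±100 for the full control effect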
In short: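 Jurkat cells carrying an NFAT-driven β-lactamase reporter and co-transfected muscarinic M1 receptor were treated with compound plus carbachol (1 uM final, an EC50 level) for 5 h at 37 °C. CCF4 loading followed for 1 h at RT; 460/530 nm ratio gave %activity.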

[3] = Stat Signaling Pathway (AID 446); settings: ME-180 (cervical carcinoma) SIE beta-lactamase reporter, IL-6 stimulated, 5 h; at 17.2 µM (top of the series) unless noted;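 note: ME-180 cervical cancer cells given 40 pM IL-6 alongside compound; SIE-controlled beta-lactamase reporter measured as 460/530 nm FRET emission ratio; % is set by controls: 0 for no effect and ±100 for the full control effect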
In short: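 Overnight-plated ME-180 cells bearing a STAT Inducible Element beta-lactamase reporter; 5 h co-exposure to compound and 40 pM IL-6; values normalized to 300 pM IL-6 and 125 nM JAK inhibitor controls.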

[4] = molecular target: Glucocorticoid receptor (Homo sapiens) (UniProt P04150); test: GR-GFP Redistribution (AID 450;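 active = compounds whose dose series gives a full or clear partial fitted curve of increased nuclear translocation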; note: potency is the fitted concentration of half-maximal effect)
Chain of Glucocorticoid receptor (Homo sapiens) (P04150 whole entry, looked up): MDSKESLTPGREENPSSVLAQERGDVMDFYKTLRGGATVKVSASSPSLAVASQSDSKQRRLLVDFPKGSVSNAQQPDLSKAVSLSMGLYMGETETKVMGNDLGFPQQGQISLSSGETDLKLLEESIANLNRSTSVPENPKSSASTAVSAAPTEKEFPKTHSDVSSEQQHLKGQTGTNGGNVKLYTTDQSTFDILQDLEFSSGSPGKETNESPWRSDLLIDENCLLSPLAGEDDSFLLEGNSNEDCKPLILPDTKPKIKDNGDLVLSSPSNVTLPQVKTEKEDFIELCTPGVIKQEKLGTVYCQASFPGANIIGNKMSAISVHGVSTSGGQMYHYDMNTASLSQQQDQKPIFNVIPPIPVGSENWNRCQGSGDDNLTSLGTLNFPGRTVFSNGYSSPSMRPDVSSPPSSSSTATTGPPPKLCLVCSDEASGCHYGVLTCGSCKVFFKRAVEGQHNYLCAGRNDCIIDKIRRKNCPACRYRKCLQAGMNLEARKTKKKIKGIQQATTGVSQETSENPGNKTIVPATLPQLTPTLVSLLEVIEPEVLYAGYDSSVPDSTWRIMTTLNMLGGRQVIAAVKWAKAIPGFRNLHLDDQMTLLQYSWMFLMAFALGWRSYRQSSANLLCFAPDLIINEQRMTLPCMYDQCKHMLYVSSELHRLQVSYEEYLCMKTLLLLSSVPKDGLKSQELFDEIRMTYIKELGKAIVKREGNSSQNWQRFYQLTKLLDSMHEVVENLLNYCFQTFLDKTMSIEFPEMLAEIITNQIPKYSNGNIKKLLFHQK

COc1cc(C)nc(Nc2nc(C)c(C(C)=O)s2)n1
inactive: activity change, negative = inhibition [1] 12.9% | activity change, negative = inhibition [2] -2.73% | activity, negative = inhibition [3] 4.9% | Potency [4] > 20.6 µM

CN(C)c1oc(-c2cccs2)nc1C#N
inactive: activity change, negative = inhibition [1] -7.44% | activity change, negative = inhibition [2] 8.47% | activity, negative = inhibition [3] 10.4% | Potency [4] > 20.6 µM

COc1ccc(C(=O)Nc2ccccc2N2CCOCC2)cc1Br
inactive: activity change, negative = inhibition [1] -21.1% | activity change, negative = inhibition [2] 9.59% | activity, negative = inhibition [3] -8.26% | Potency [4] > 20.6 µM

CCOC(=O)c1ccc2nc(NC(NC(C)=O)(C(=O)OC)C(F)(F)F)sc2c1 (stereo not given)
inactive: activity change, negative = inhibition [1] -14% | activity change, negative = inhibition [2] -1.54% | activity, negative = inhibition [3] -10.8% | Potency [4] > 20.6 µM

CN(C)CC(O)COc1ccc(-c2ccc(C#N)cc2)cc1 (stereo not given)
inactive: activity change, negative = inhibition [1] 1.87% | activity change, negative = inhibition [2] 11.2% | activity, negative = inhibition [3] 2.27% | Potency [4] > 20.6 µM

Cn1ncc(N=Cc2ccccc2O)c1C(=O)Nc1ccccc1
inactive: activity change, negative = inhibition [1] -7.55% | activity change, negative = inhibition [2] 7.01% | activity, negative = inhibition [3] 0.0885% | Potency [4] > 20.6 µM

Cc1cccc(OCC(=O)N2CCC(N3CCOCC3)CC2)c1
inactive: activity change, negative = inhibition [1] -0.218% | activity change, negative = inhibition [2] 6.61% | activity, negative = inhibition [3] 2.76% | Potency [4] > 20.6 µM

CCOc1ccc(N=C2C(=O)N(CN3CCOCC3)c3ccccc32)cc1
inactive: activity change, negative = inhibition [1] 2.27% | activity change, negative = inhibition [2] 6.57% | activity, negative = inhibition [3] -3% | Potency [4] > 20.6 µM

OC1CN=C2Sc3ccccc3N2C1 (stereo not given)
inactive: activity change, negative = inhibition [1] 1.76% | activity change, negative = inhibition [2] -2.78% | activity, negative = inhibition [3] -3.59% | Potency [4] > 20.6 µM

CNC(=O)c1cc2ccccc2o1
inactive: activity change, negative = inhibition [1] 8.83% | activity change, negative = inhibition [2] -13.4% | activity, negative = inhibition [3] 2.75% | Potency [4] > 20.6 µM

CC(C)CC(C(=O)O)C(C)CC(=O)Nc1ccn(-c2ccccc2)n1 (stereo not given)
inactive: activity change, negative = inhibition [1] -9.05% | activity change, negative = inhibition [2] 6.76% | activity, negative = inhibition [3] 7.28% | Potency [4] > 20.6 µM

N#CC1(P(=O)(c2ccccc2)c2ccccc2)CC1
inactive: activity change, negative = inhibition [1] 0.213% | activity change, negative = inhibition [2] -2.17% | activity, negative = inhibition [3] 1.75% | Potency [4] > 20.6 µM

CN(C)CCCN1C(=O)C(O)=C(C(=O)c2cc3ccccc3o2)C1c1ccccn1 (stereo not given)
inactive: activity change, negative = inhibition [1] 7.64% | activity change, negative = inhibition [2] 7.35% | activity, negative = inhibition [3] -0.93% | Potency [4] > 20.6 µM

CCOc1ccc(/C(O)=C2/C(=O)C(=O)N(c3nc(C)c(C)s3)C2c2ccco2)cc1 (stereo not given)
inactive: activity change, negative = inhibition [1] -13.5% | activity change, negative = inhibition [2] 20.9% | activity, negative = inhibition [3] -19% | Potency [4] > 20.6 µM

COc1ccc(/C(O)=C2/C(=O)C(=O)N(CCCN(C)C)C2c2ccc(C)o2)cc1Cl (stereo not given)
inactive: activity change, negative = inhibition [1] 9.2% | activity change, negative = inhibition [2] -6.18% | activity, negative = inhibition [3] 3.77% | Potency [4] > 20.6 µM

CC(C)C1Cc2c(sc3c2c(=O)n(Cc2ccccc2)c2nncn32)CO1 (stereo not given)
inactive: activity change, negative = inhibition [1] -0.408% | activity change, negative = inhibition [2] -11.6% | activity, negative = inhibition [3] -3.52% | Potency [4] > 20.6 µM

O=c1cc(NCc2ccccc2)nc2n1CCCS2
inactive: activity change, negative = inhibition [1] 5.41% | activity change, negative = inhibition [2] 19% | activity, negative = inhibition [3] -19.7% | Potency [4] > 20.6 µM

O=C1OC2CCC1(c1ccccc1)C2 (stereo not given)
inactive: activity change, negative = inhibition [1] -4.71% | activity change, negative = inhibition [2] 10% | activity, negative = inhibition [3] -3.95% | Potency [4] > 20.6 µM

CC(O)Cn1ccccc1=N (stereo not given)
inactive: activity change, negative = inhibition [1] -4.75% | activity change, negative = inhibition [2] 25.6% | activity, negative = inhibition [3] 3.45% | Potency [4] > 20.6 µM

CC(=O)N1CCC2(CC1)C(C#N)=C(N)Oc1n[nH]c(C(F)(F)F)c12
inactive: activity change, negative = inhibition [1] 8.06% | activity change, negative = inhibition [2] -24.1% | activity, negative = inhibition [3] 5.71% | Potency [4] > 20.6 µM

CCCCc1nc(N2CCOCC2)c(C#N)c2c1CCCC2
inactive: activity change, negative = inhibition [1] -10.8% | activity change, negative = inhibition [2] -27.2% | activity, negative = inhibition [3] -8.28% | Potency [4] > 20.6 µM

O=C(CSc1nnc(-c2ccccc2)c(-c2ccccc2)n1)N1CCOCC1
inactive: activity change, negative = inhibition [1] -3.06% | activity change, negative = inhibition [2] 0.00472% | activity, negative = inhibition [3] 8.97% | Potency [4] > 20.6 µM

N#CC1=C(N)N2C(=C(C#N)C1c1ccccc1)Sc1ccccc12 (stereo not given)
inactive: activity change, negative = inhibition [1] 17.5% | activity change, negative = inhibition [2] -26.8% | activity, negative = inhibition [3] 3.71% | Potency [4] > 20.6 µM

CC1(C)CN(O)CCN1O
inactive: activity change, negative = inhibition [1] 29.1% | activity change, negative = inhibition [2] 0.875% | activity, negative = inhibition [3] 7.69% | Potency [4] > 20.6 µM

CSc1nnc2n(C3CCCCC3)c(=O)c3c4c(sc3n12)CCCC4
inactive: activity change, negative = inhibition [1] 19.1% | activity change, negative = inhibition [2] 3.83% | activity, negative = inhibition [3] 14.1% | Potency [4] > 20.6 µM
